Data: PMC5540273 (PLoS ONE, 2017)

Columns and labels:
Conditions in all cases: concentration: 1 μM, replicates: in singlicate; n = 1
[1] = test system: TNNI3K
[2] = test system: T1, TRKA
T1 construct: gene NTRK1

[3] = test system: TRKB
[4] = test system: T2, TRKC
T2 construct: gene NTRK3

[5] = test system: TRPM6
[6] = test system: TSSK1B
[7] = test system: TSSK3
[8] = test system: TTK
[9] = test system: TXK
[10] = test system: TYK2(JH1domain-catalytic)
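Note: KINOMEscan kinase panel screen.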

Compound | %Inh [1] [%] | %Inh [2] [%] | %Inh [3] [%] | %Inh [4] [%] | %Inh [5] [%] | %Inh [6] [%] | %Inh [7] [%] | %Inh [8] [%] | %Inh [9] [%] | %Inh [10] [%]
COC(=O)Nc1nc2cc(Oc3ccc(NC(=O)Nc4cc(C(F)(F)F)ccc4F)cn3)ccc2[nH]1.Cl.Cl [GW681170] | 92.9 | 100 | 97.4 | 97 | 29 | 0 | 16 | 43 | 0 | 14
CCn1c(-c2nonc2N)nc2c(C#CC(C)(C)O)ncc(OCCCCN)c21.O=C(O)C(F)(F)F.O=C(O)C(F)(F)F [GSK507274] | 9 | 0 | 19 | 1 | 0 | 80 | 99.5 | 21 | 49 | 33
Nc1ncc(-c2ccc3nccc(-c4ccncc4)c3c2)cc1S(=O)(=O)N1CCOCC1 [GSK1627798] | 0 | 90.2 | 90.7 | 74 | 0 | 0 | 0 | 8 | 0 | 0
Cc1ccc(C)c(NC(=O)NC2CCN(c3ccnc(Nc4ccc(F)cc4)n3)C2)c1 (centres unmarked) [GSK1379720] | 4 | 0 | 51 | 65 | 14 | 0 | 15 | 13 | 16 | 36
C[C@@H]1CC[C@@H](C(=O)Nc2ccccc2)CN1c1cc(-c2ccc3c(N)n[nH]c3c2)nc(N)n1 [GSK2286062] | 0 | 12 | 0 | 13 | 0 | 0 | 0 | 9 | 0 | 15
O=C(Nc1n[nH]c2nc(-c3ccc(O)cc3)ccc12)C1CC1 [SB-710363] | 0 | 26 | 0 | 41 | 0 | 0 | 37 | 0 | 0 | 9
CC(C)(C)c1ccc2nccc(Nc3cccc(O)c3)c2c1 [GW856795] | 0 | 72 | 40 | 31 | 0 | 0 | 60 | 0 | 79 | 42
CN(C)S(=O)(=O)c1cc(-c2ccc3nccc(-c4cccc(S(N)(=O)=O)c4)c3c2)cnc1N [GSK1669921] | 8 | 87 | 0 | 48 | 4 | 3 | 18 | 47 | 26 | 13
COc1cccc(-c2ccc3c(NC(=O)C4CC4)n[nH]c3n2)c1 [SB-710903] | 5 | 0 | 66 | 58 | 0 | 0 | 3 | 0 | 0 | 52
c1ccc(-c2n[nH]cc2Nc2ccnc3ccccc23)nc1 [GW694077] | 0 | 74 | 26 | 21 | 15 | 12 | 28 | 64 | 0 | 92
COc1cc(Nc2nccc(N3CCC(NC(=O)c4cc5ccccc5s4)C3)n2)cc(OC)c1OC (centres unmarked) [GSK1379760] | 0 | 21 | 0 | 35 | 17 | 0 | 26 | 0 | 0 | 28
Cc1cccc(NC(=O)Nc2ccc(Oc3ncnc4ccn(C)c34)cc2)c1 | 0 | 20 | 35 | 57 | 0 | 19 | 0 | 0 | 0 | 0
COc1ccc(CNC(=O)NC2CCN(c3ccnc(Nc4ccc(F)cc4)n3)CC2)cc1 [GSK1379788] | 0 | 0 | 0 | 6 | 0 | 1 | 18 | 0 | 3 | 21
Cc1ccc(C(=O)Nc2ccc(Nc3ccnc4cc(-c5nccs5)ccc34)cc2O)cc1.Cl [GW494702] | 6 | 60 | 20 | 25 | 29 | 13 | 6 | 0 | 52 | 42
Nc1ncc(-c2cccnc2)c2scc(-c3ccc4c(c3)CCN4C(=O)Cc3ccccc3)c12 [GSK683281] | 20 | 22 | 0 | 0 | 40 | 20 | 22 | 0 | 10 | 11
Cn1cc(-c2[nH]c3cc(NC(=O)[C@H](N)C4CCCCC4)cc4c3c2C=NNC4=O)cn1 | 54 | 91.6 | 64 | 57 | 11 | 73 | 23 | 0 | 32 | 95.1

Compound | %Inh [1] [%] | %Inh [2] [%] | %Inh [3] [%] | %Inh [4] [%] | %Inh [5] [%] | %Inh [6] [%] | %Inh [7] [%] | %Inh [8] [%] | %Inh [9] [%] | %Inh [10] [%]
Nc1n[nH]c2cnc(-c3ccccc3)cc12 [SB-642124] | 0 | 0 | 28 | 20 | 9 | 30 | 12 | 0 | 3 | 79
Cn1cc(-c2ccc3c(c2)CCN3C(=O)Cc2cccc(Cl)c2)c2c(N)ncnc21 [GSK2606590] | 0 | 73 | 54 | 57 | 0 | 20 | 17 | 30 | 0 | 10
COc1cc2c(cc1OCCN1CCNCC1)ncc1c3ccc(C#N)cc3[nH]c21 | 0 | 99.8 | 94.1 | 77 | 100 | 22 | 15 | 0 | 11 | 50
CN(C)Cc1ccc(-c2ccc3c(Nc4ccc(Oc5ccccn5)cc4)ccnc3c2)o1 [GW567148] | 0 | 100 | 31 | 35 | 52 | 0 | 6 | 0 | 0 | 30
O=C(Nc1cccc(-c2nn3ncccc3c2-c2ccnc(Nc3ccccc3)n2)c1)c1c(F)cccc1F [GSK198271] | 36 | 0 | 0 | 0 | 55 | 0 | 18 | 7 | 84 | 7
Fc1ccc(-c2ncn(C3CCNCC3)c2-c2ccnc(Oc3ccc(-c4ccccc4)cc3)n2)cc1 [SB-245391] | 42 | 13 | 0 | 19 | 19 | 0 | 15 | 22 | 8 | 32
CCc1ccc(-c2ccc3c(c2)-c2c(cnn2C)S(=O)(=O)N3C)cc1 | 0 | 0 | 0 | 0 | 1 | 5 | 0 | 0 | 0 | 0
CNC(=O)c1ccccc1Nc1nc(Nc2ccc(N3CCOCC3)cc2)ncc1Cl.Cl [GSK1576028] | 50 | 100 | 96.6 | 97.1 | 75 | 15 | 17 | 95 | 97.6 | 99.9
O=C(Nc1ccccc1F)NC1CCN(c2ccnc(Nc3ccc(F)cc3)n2)CC1 [GSK1379800] | 0 | 0 | 0 | 6 | 0 | 1 | 22 | 0 | 46 | 28
COc1ccc(Nc2nccc(NCCNC(=O)c3cc4ccccc4s3)n2)cc1 [GSK1379896] | 13 | 18 | 0 | 0 | 34 | 0 | 20 | 0 | 0 | 25
O=C(NC1CCN(c2ccnc(Nc3ccc(F)cc3)n2)C1)c1cc2ccccc2s1 (centres unmarked) [GSK1379716] | 4 | 10 | 0 | 8 | 22 | 5 | 19 | 17 | 8 | 2
CN1CCN(CCCNc2nccc(-c3c(-c4ccc(F)cc4)nn4cc(C(F)(F)F)ccc34)n2)CC1 [GW621581] | 0 | 0 | 11 | 5 | 1 | 0 | 0 | 0 | 14 | 28
O=C(Nc1cccc(-c2nn3ccccc3c2-c2ccnc(Nc3cccc(F)c3)n2)c1)c1c(F)ccc(F)c1Cl [GSK357952] | 0 | 11 | 0 | 0 | 32 | 0 | 6 | 28 | 67 | 11
NCCCC(NC(=O)c1cc(Br)c(-c2ccnc3[nH]ccc23)s1)c1ccccc1.O=C(O)C(F)(F)F.O=C(O)C(F)(F)F (centres unmarked) [GSK1287544] | 0 | 53 | 11 | 17 | 16 | 17 | 1 | 21 | 18 | 75
COc1cc(Nc2nccc(-c3c(-c4cccc(NC(=O)c5c(F)cccc5F)c4)nn4ccccc34)n2)cc(OC)c1OC [GSK323521] | 3 | 78 | 35 | 40 | 16 | 0 | 20 | 10 | 0 | 0
CC(=O)Nc1nc2cnc(Nc3cc(NC(=O)c4cccc(C5(C#N)CC5)c4Cl)ccc3C)nc2s1 | 18 | 0 | 0 | 0 | 0 | 0 | 0 | 21 | 33 | 0
